# According to PubChem BioAssay AID1159580 (chemical genetic matrix, 2015):
# In all, about 5,500 compounds went through this assay and about 2,000 (36%) were called active. Another 18% or so got no clear call; they are omitted. This is one part of the list. Values without a mark were called inactive. Cut-off read from the data, not from the text of the source: active = normalized growth mostly below about 0.91 (no sharp cut-off); inconclusive = no clear call, values can overlap the other calls; inactive = mostly above about 0.92.
# Test: chemical genetic growth profiling, strain panel (AID 1159580);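 note: tested at 20 µM; growth read once vehicle control cultures reached saturation at 30 °C; 1 = growth at the plate median or of vehicle wells; lower values mean less growth of the strain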
# Details: S. cerevisiae deletion strains, growth OD
compound,measurement,setting,value
CC1C(c2ccccc2)N(C)C(c2ccccc2)CC1(O)c1ccc(F)cc1 (stereo unspecified),normalized growth,"locus YAR019C, strain CDC15, hits give low values",0.988
same,normalized growth,"locus YBL105C, strain PKC1, hits give low values",0.991
same,normalized growth,"locus YBR135W, strain CKS1, hits give low values",0.99
same,normalized growth,"locus YBR136W, strain MEC1, hits give low values",0.994
same,normalized growth,"locus YBR160W, strain CDC28, hits give low values",0.995
same,normalized growth,"locus YDL017W, strain CDC7, hits give low values",0.997
same,normalized growth,"locus YDL028C, strain MPS1, hits give low values",1
same,normalized growth,"locus YDL101C, strain DUN1, hits give low values",0.986
same,normalized growth,"locus YDL108W, strain KIN28, hits give low values",1.01
same,normalized growth,"locus YDL132W, strain cdc53, hits give low values",0.989
same,normalized growth,"locus YDL214C, strain PRR2, hits give low values",0.976
same,normalized growth,"locus YDR052C, strain DBF4, hits give low values",0.995
same,normalized growth,"locus YDR054C, strain cdc34, hits give low values",0.993
same,normalized growth,"locus YDR226W, strain ADK1, hits give low values",0.992
same,normalized growth,"locus YDR477W, strain SNF1, hits give low values",0.992
same,normalized growth,"locus YER123W, strain YCK3, hits give low values",0.934
same,normalized growth,"locus YER133W, strain GLC7, hits give low values",0.995
same,normalized growth,"locus YFL009W, strain cdc4, hits give low values",0.989
same,normalized growth,"locus YFL029C, strain CAK1, hits give low values",0.99
same,normalized growth,"locus YFR003C, strain YPI1, hits give low values",0.999
same,normalized growth,"locus YFR019W, strain FAB1, hits give low values",0.996
same,normalized growth,"locus YFR028C, strain CDC14, hits give low values",0.984
same,normalized growth,"locus YGR040W, strain KSS1, hits give low values",0.997
same,normalized growth,"locus YGR052W, strain FMP48, hits give low values",1.11
same,normalized growth,"locus YGR092W, strain DBF2, hits give low values",0.968
same,normalized growth,"locus YHR030C, strain SLT2, hits give low values",1.26 [resistant] (active)
same,normalized growth,"locus YHR079C, strain IRE1, hits give low values",1.14
same,normalized growth,"locus YHR082C, strain KSP1, hits give low values",1.13
same,normalized growth,"locus YHR205W, strain SCH9, hits give low values",0.979
same,normalized growth,"locus YIL147C, strain SLN1, hits give low values",1
same,normalized growth,"locus YJL095W, strain BCK1, hits give low values",1.1
same,normalized growth,"locus YJL128C, strain PBS2, hits give low values",0.952
same,normalized growth,"locus YJL157C, strain FAR1, hits give low values",0.972
same,normalized growth,"locus YJR016C, strain ILV3, hits give low values",0.989
same,normalized growth,"locus YJR066W, strain TOR1 (second series), hits give low values",0.983
same,normalized growth,"locus YJR066W, strain TOR1, hits give low values",1.13
same,normalized growth,"locus YKL048C, strain ELM1, hits give low values",0.982
same,normalized growth,"locus YKL067W, strain YNK1, hits give low values",0.98
same,normalized growth,"locus YKL101W, strain HSL1, hits give low values",0.99
same,normalized growth,"locus YKL193C, strain SDS22, hits give low values",0.994
same,normalized growth,"locus YKL203C, strain TOR2, hits give low values",1.06
same,normalized growth,"locus YLR113W, strain HOG1, hits give low values",1.04
same,normalized growth,"locus YLR133W, strain CKI1, hits give low values",0.98
same,normalized growth,"locus YLR403W, strain SFP1, hits give low values",0.99
same,normalized growth,"locus YML070W, strain DAK1, hits give low values",0.973
same,normalized growth,"locus YMR001C, strain CDC5, hits give low values",0.982
same,normalized growth,"locus YMR205C, strain PFK2 (second series), hits give low values",0.989
same,normalized growth,"locus YMR277W, strain FCP1, hits give low values",0.997
same,normalized growth,"locus YNL006W, strain LST8, hits give low values",0.977
same,normalized growth,"locus YNL020C, strain ARK1, hits give low values",0.984
same,normalized growth,"locus YNL161W, strain CBK1, hits give low values",1
same,normalized growth,"locus YNL183C, strain NPR1, hits give low values",1.14
same,normalized growth,"locus YNL207W, strain RIO2, hits give low values",0.999
same,normalized growth,"locus YNL222W, strain SSU72, hits give low values",0.99
same,normalized growth,"locus YNL307C, strain MCK1 (second series), hits give low values",0.987
same,normalized growth,"locus YOL078W, strain AVO1, hits give low values",0.992
same,normalized growth,"locus YOL136C, strain PFK27, hits give low values",0.99
same,normalized growth,"locus YOR061W, strain CKA2, hits give low values",0.972
same,normalized growth,"locus YOR119C, strain RIO1, hits give low values",1.04
same,normalized growth,"locus YOR231W, strain MKK1, hits give low values",1.1
same,normalized growth,"locus YOR329C, strain SCD5, hits give low values",0.992
same,normalized growth,"locus YPL031C, strain PHO85, hits give low values",0.984
same,normalized growth,"locus YPL153C, strain RAD53, hits give low values",0.983
same,normalized growth,"locus YPL204W, strain HRR25, hits give low values",1
same,normalized growth,"locus YPL209C, strain IPL1, hits give low values",1
same,normalized growth,"locus YPL256C, strain CLN2, hits give low values",1.1
same,normalized growth,"locus YPR025C, strain CCL1, hits give low values",0.995
same,normalized growth,"locus YPR106W, strain ISR1, hits give low values",0.999
same,normalized growth,"locus YPR111W, strain DBF20, hits give low values",0.99
same,normalized growth,"strain NNK1, hits give low values",0.998
same,normalized growth,"strain TSCII, hits give low values",0.987
